This excerpt belongs to a sample that is enriched for hits.
Dicer processing: human Dicer pre-microRNA cleavage inhibition; z-score at 25 µM; AID 1347074; 47,000 compounds, 6% hits; cat-ELCCA pre-miR-21 Dicer processing, chemiluminescence; stronger effect = higher value; in the data active = z-score above about 3, passing the limit was not always enough;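 note: plate controls were vehicle for no effect and no enzyme for full effect; higher signal means more uncleaved substrate so more Dicer inhibition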
Starred values were filed as active, the others as inactive; ! = not confirmed by another sample.

SMILES	Dicer processing
CCOC(=O)c1c(NC(=O)CN(CC)CC)sc2c1CCCC2	-0.77
CN1CCc2nc3sc(C(=O)Nc4ccc(F)cc4)c(N)c3cc2C1	-1.5
Fc1ccc(-c2csc(Nc3ccccc3Cl)n2)cc1	-1.2
COc1cccc(CN(C)C)c1O	-1.3
O=C(CSc1ccccn1)Nc1ccccc1Sc1nccc(C(F)(F)F)n1	-1.3
O=C(NCc1ccc(S(=O)(=O)NCCSCc2ccco2)s1)c1ccccc1	-1.2
COc1cc(C=Nc2ccc(N3N=C(C)CC3=O)cc2)ccc1O	-6.6
Cc1cc(Oc2ccnc3cc(Cl)ccc23)ccc1Cl	29*
CCCN(CCC)C1=C(C(=O)c2ccccc2)N(CC(N)=O)S(=O)(=O)c2ccccc21	3.5*
CC[n+]1c(/C=C/N(C)c2ccccc2)sc2cc(NC(C)=O)ccc21	-0.58
N#Cc1cc(F)cc(F)c1NC(=O)c1cccs1	-0.83
CS/C(=C(/C#N)S(=O)(=O)C(C)C)N1CCCC1	-1.2
COc1ccc(Br)cc1C1Nc2ccc(C)cc2-c2cc(C)nn21 (centres undefined)	3.5*
CCSc1sc(C(=O)OC)c2c1/C(=N/O)CC(C)(C)C2	2.5
Cc1cc(C)nc(Nc2nc(N)c3ccccc3n2)n1	1.7
COc1ccc(C2Oc3ccccc3C3CC(c4ccccc4O)=NN32)c(OC)c1 (centres undefined)	5.6
Fc1ccc(-c2cc(-c3nc4c5ccccc5ncn4n3)[nH]n2)cc1	1.2
O=C(O)CCCc1ccc2ccc3cccc4ccc1c2c34	4*
Cc1ccc2ncc(NC(=O)c3ccccc3)c(=O)n2c1	0.38
COCCc1nnc2n1N=C(c1ccc(Br)cc1)CS2	-0.4
O=C1CC(c2c[nH]c3ccccc23)C(=O)N1c1ccccc1 (centres undefined)	1.2
COc1ccc(C2C(C(=O)c3ccco3)=C(O)C(=O)N2Cc2cccnc2)cc1 (centres undefined)	-5.8
COc1ccc2cccc3c2c1C=CC3=O	4.2*
COc1cc(OC)cc(-c2nc(-c3cccc(C)c3)no2)c1	-0.47
S=C(NCCc1ccccc1)N/N=C/c1c(-c2ccc(Cl)cc2)[nH]c2ccccc12	3.7*
SMILES	Dicer processing
Cc1ccc(C2c3c(oc4ccccc4c3=O)C(=O)N2CCCN2CCOCC2)cc1 (centres undefined)	0.15
ONC=Nc1cc(Cl)c(-n2cccc2)cc1Cl	-0.78
CC1CCc2c(sc3nnn(CC(=O)N4CCCCC4)c(=O)c23)C1 (centres undefined)	2
N#CC(Nc1ccc(Cl)cc1Cl)c1ccccc1 (centres undefined)	-0.34
CCNc1nc(C(=O)O)nc(N2CCOCC2)n1	2.8
O=C1CC(c2ccccc2)CC(O)=C1C=Nc1ccccc1Cl (centres undefined)	1.8
CC(C)OC(=O)CSc1nnc(-c2ccc(Br)cc2)o1	0.88
COc1ccc(S(=O)(=O)Nc2ccc(N3CCOCC3)cc2)cc1	-0.27
CCOC(=O)COc1nc(-c2ccccc2)cc(-c2ccccc2)c1C#N	0.94
Cc1ccc(-n2cnc3cc(NCc4ccncc4)ccc32)cc1	13
COc1ccc(-c2noc(-c3cc(C)cc(C)c3)n2)cc1	-0.05
CCCOc1ccc(C2C(C(=O)OC)=C(C)NC3=C2C(=O)CC(c2ccc(OC)cc2)C3)cc1 (centres undefined)	2.1
COC(=O)c1ccccc1NC(=S)OC	0.06
COc1cc(C2SCc3cc(C)c(C)cc3CS2)ccc1O	1.1
CC1=CC(C)(C)N=C(Nc2nc(C)c3cc(C)cc(C)c3n2)N1	-0.43
CCCc1cc(=O)oc2c1c(C)nn2-c1ccccc1	-2.4
FC(F)(F)c1cc(-c2ccccc2)n[nH]1	0.31
Cn1ccc(NS(=O)(=O)c2ccc(NS(=O)(=O)c3ccc(Cl)cc3)cc2)n1	17
CC(C)c1ccc(NC(=S)NN)cc1	1
CC1(C)Cc2c(sc3ncn4nc(-c5ccncc5)nc4c23)CO1	3.1*
Cc1ccc2c(c1)CCCN2S(=O)(=O)c1c(C)c(C)c(C)c(C)c1C	-0.18
CCOC(=O)C1=C(C)Nc2nnnn2C1c1ccccc1 (centres undefined)	3.1*
Cc1n(CC(=O)c2ccc(C(C)(C)C)cc2)c2ccccc2[n+]1C	4.9*
C#CCOC(=O)NC(=O)c1ccc(Oc2cc(Cl)cc(Cl)c2)c([N+](=O)[O-])c1	0.75
COC(=O)C1=C(C)NC2=C(C(=O)CC(c3ccccc3)C2)C1c1ccccc1Cl (centres undefined)	2.1
SMILES	Dicer processing
COC(=O)c1cc(S(=O)(=O)C(C)C)c(SC)s1	-0.71
O=c1[nH][nH]c(=O)n1CCCc1cc2cccc3ccc4cccc1c4c32	3.7*
Cn1c(=O)c2c3nc4cc([N+](=O)[O-])ccc4cc3c(=O)n(C)c2n(C)c1=O	-0.92
Cc1cc([N+](=O)[O-])ccc1S(=O)(=O)NNC(=O)CSc1nc2cccnc2s1	0.06
Cc1cc(Nc2ccc(N(C)C)cc2)c2cccc(C)c2n1	1.6
CCCCCCSc1nc(O)cc(=O)[nH]1	-3.3
CCOC(=O)c1sc2c(c1O)c(=O)n(-c1ccccc1)c(=S)n2-c1ccccc1	-0.09
O=C(CCc1ccncc1)NNC(=O)N1Cc2ccccc2Oc2ccc(Cl)cc21	3.1*
O=c1oc(-c2cccs2)nc2sc3c(c12)CCCCC3	0.26
CSc1cccc(NC(=O)CSc2ccc(C(F)(F)F)cn2)c1	0.4
COc1ccc(C2Oc3c(OC)cccc3C3CC(c4ccccc4O)=NN32)cc1OC (centres undefined)	-0.41
COc1ccc(N2C(=O)C3C(C2=O)N2CCCN2C3c2ccccc2)cc1 (centres undefined)	-0.23
COC(=O)C1=C(C)NC2=C(C(=O)CC(c3ccc(OC)c(OC)c3)C2)C1c1ccc(F)cc1 (centres undefined)	4.5*
O=C(c1cc2n(n1)C(C(F)(F)F)CC(c1ccc(F)cc1)N2)N1CCCCC1 (centres undefined)	0.84
CC1(C)Cc2cccc(C(=O)Nc3cccc4c3CCCC4)c2O1	-0.61
O=C(Nc1ccc(N2C(=O)c3cccnc3C2=O)cc1)c1ccco1	-1.3
COC(=O)C1=C(C)NC2=C(C(=O)CCC2)C1c1ccc(C#Cc2ccccc2)s1 (centres undefined)	3.1*
Cc1c2c(=O)n(-c3ccccc3)[nH]c2cc(=O)n1Cc1ccco1	3.3*
Cc1nc(Nc2ncc3c(n2)CC(C)CC3=O)nc2ccccc12 (centres undefined)	1.5
COc1cccc(C2Sc3ccccc3NC3=C2C(=O)c2ccccc23)c1 (centres undefined)	-0.15
CC(=O)Nc1nc(-c2ccccc2)nc(C)c1-c1cc(C)c2c(C)nc(-c3ccccc3)nc2n1	-0.29
Cc1[nH]c2ccccc2c(=O)c1Cc1c(C)[nH]c2ccccc2c1=O	-1.8
COc1cccc(OCC(O)Cn2c(C)[n+](C)c3ccccc32)c1 (centres undefined)	2.6
CC(CCc1ccc(O)cc1)NCCc1ccc(O)c(O)c1 (centres undefined)	7*!
CCOC(=O)C1=C(C)NC2=C(C(=O)CC(c3ccc(Cl)cc3)C2)C1c1ccc(OCC)cc1 (centres undefined)	3.4*
Cc1ccc(-c2nnc(SCc3cccc(Cl)c3)o2)cc1	-0.29

Screening results (PubChem)
